Source: PubChem BioAssay
Calls of active or inactive are those of the source.

Columns and labels:
Albumin (Bos taurus) = Albumin (Bos taurus) (UniProt P02769); test: bovine serum albumin binders on microarray, profiling panel, artefact control for SMM control protein annotation, biochemical, small-molecule microarray, Alexa647 label, 635/667 nm fluorescence (AID 1118); details: BSA-A647 binding, fluorescence 635 nm, higher = more signal;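 note: score merges 667 nm emission intensity and signal-to-noise per printed compound spot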
Albumin (Bos taurus), sequence (P02769 whole entry, looked up): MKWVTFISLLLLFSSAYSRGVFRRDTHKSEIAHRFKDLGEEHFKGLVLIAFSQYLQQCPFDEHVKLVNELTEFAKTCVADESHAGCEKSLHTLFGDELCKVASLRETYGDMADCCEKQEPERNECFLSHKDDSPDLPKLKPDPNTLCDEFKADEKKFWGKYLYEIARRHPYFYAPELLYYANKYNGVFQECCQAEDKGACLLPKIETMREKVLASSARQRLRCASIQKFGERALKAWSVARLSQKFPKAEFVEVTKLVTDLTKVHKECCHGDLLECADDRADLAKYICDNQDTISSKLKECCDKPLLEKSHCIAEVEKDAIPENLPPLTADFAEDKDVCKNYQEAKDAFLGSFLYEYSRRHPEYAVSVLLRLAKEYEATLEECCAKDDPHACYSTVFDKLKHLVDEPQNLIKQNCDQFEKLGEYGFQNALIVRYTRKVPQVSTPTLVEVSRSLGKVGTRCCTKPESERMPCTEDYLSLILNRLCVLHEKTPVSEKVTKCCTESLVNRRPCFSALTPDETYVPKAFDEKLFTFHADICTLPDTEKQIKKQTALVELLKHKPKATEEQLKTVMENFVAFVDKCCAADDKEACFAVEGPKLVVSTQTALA

[1] = small-molecule microarray binders of probe aXIP, primary screen, biochemical, NeuroSMM set, 635/667 nm fluorescence (AID 1119); details: higher = more signal, called active from +8 up or from −8 down;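 note: probe is the protein aXip251-270 applied at 1 µg/mL to compound-printed slides; binding of probe to printed compounds measured as 667 nm fluorescence plus signal to noise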
[2] = small-molecule binders of probe aNOTCH3, primary screen, biochemical, small-molecule microarray, 635/667 nm fluorescence (AID 1120); details: higher = more signal;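 note: probe is a biotin-tagged antibody raised against NOTCH3 rather than NOTCH3 protein; score merges spot fluorescence near 667 nm with spot signal to noise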
[3] = small-molecule binders of probe aNOTCH2, primary screen, biochemical, small-molecule microarray, 635/667 nm fluorescence (AID 1121); details: higher = more signal;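 note: score merges feature fluorescence read at 667 nm with its signal to noise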
[4] = biological target: Carbonic anhydrase 2 (Homo sapiens) (UniProt P00918); test: CAII small-molecule binders, profiling panel, biochemical, small-molecule microarray, Alexa647-labelled CAII (AID 1122); details: CAII-A647 binding fluorescence, higher = more signal
[5] = COS7 lysate on small-molecule microarray, probe aHis, 635 nm (AID 1123); details: COS7 cell lysate, fluorescence, higher = more signal;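 note: z-score combines 667nm fluorescence intensity with signal-to-noise per printed compound spot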
[6] = compound binding in COS7 lysate, probe aLAP1, primary screen, cell lysate, small-molecule microarray (AID 1124); details: probe aLAP1, fluorescence, higher = more signal;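 note: lysate comes from COS7 cells expressing LAP1 and is applied at 0.3 µg/mL; score merges spot fluorescence near 667 nm with signal-to-noise over triplicate slides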
Sam68 (KHDRBS1) = test: Sam68 small-molecule binders, primary screen, biochemical, small-molecule microarray, 635 nm fluorescence (AID 1125); details: small-molecule microarray binding, higher = more signal;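 note: score merges 667 nm channel intensity with signal to noise over triplicate slides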
[7] = test system: Chordin-like protein 2 (CHRDL2); test: CHRDL2 small-molecule binders, primary screen, biochemical, small-molecule microarray, 635 nm fluorescence (AID 1126); details: small-molecule microarray binding, fluorescence 635 nm; higher = more signal;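 note: printed compound slides probed with Chrdl2 protein at 4 µg/mL for 1 h at 4 C; score merges 667 nm emission intensity with signal to noise over three replicate slides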
[8] = biological target: Concanavalin-A (Canavalia ensiformis) (UniProt P02866); test: ConA small-molecule binders, primary screen, artefact control for SMM control protein annotation, biochemical, small-molecule microarray, Alexa647 label, 635 nm (AID 1127); details: ConA-A647 binding fluorescence, higher = more signal;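 note: z combines 667 nm emission intensity with signal-to-noise across three replicate slides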
Concanavalin-A (Canavalia ensiformis), sequence (P02866 whole entry, looked up): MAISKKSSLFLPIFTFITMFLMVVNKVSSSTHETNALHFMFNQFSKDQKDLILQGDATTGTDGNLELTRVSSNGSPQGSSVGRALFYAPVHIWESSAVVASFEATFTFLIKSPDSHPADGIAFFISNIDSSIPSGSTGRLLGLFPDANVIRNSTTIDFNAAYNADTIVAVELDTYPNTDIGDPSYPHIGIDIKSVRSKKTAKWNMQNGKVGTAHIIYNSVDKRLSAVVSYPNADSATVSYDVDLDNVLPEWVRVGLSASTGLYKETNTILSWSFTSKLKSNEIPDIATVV

[9] = anti-His antibody binders, primary screen, artefact control for SMM control protein annotation, biochemical, small-molecule microarray, 635 nm fluorescence (AID 1128); details: anti-His Alexa647 antibody binding, higher = more signal;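 note: score merges feature fluorescence with signal-to-noise for each printed compound spot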
[10] = test system: Human papillomavirus type 1a E7 protein (residues 1-88); test: HPV1a E7 small-molecule binders, primary screen, biochemical, small-molecule microarray, residues 1-88, 635 nm (AID 1129); details: small-molecule microarray binding, fluorescence 635 nm; higher = more signal
[11] = biological target: Focal adhesion kinase 1 (Homo sapiens) (UniProt Q05397); test: small-molecule microarray binders of FAK, primary screen, biochemical, 635/667 nm fluorescence, BSA, DTT (AID 1130); details: PTK2 binding, 635 nm fluorescence, higher = more signal;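 note: composite of spot emission at 667 nm and signal to noise over triplicate slides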
Focal adhesion kinase 1 (Homo sapiens), sequence (Q05397 whole entry, looked up): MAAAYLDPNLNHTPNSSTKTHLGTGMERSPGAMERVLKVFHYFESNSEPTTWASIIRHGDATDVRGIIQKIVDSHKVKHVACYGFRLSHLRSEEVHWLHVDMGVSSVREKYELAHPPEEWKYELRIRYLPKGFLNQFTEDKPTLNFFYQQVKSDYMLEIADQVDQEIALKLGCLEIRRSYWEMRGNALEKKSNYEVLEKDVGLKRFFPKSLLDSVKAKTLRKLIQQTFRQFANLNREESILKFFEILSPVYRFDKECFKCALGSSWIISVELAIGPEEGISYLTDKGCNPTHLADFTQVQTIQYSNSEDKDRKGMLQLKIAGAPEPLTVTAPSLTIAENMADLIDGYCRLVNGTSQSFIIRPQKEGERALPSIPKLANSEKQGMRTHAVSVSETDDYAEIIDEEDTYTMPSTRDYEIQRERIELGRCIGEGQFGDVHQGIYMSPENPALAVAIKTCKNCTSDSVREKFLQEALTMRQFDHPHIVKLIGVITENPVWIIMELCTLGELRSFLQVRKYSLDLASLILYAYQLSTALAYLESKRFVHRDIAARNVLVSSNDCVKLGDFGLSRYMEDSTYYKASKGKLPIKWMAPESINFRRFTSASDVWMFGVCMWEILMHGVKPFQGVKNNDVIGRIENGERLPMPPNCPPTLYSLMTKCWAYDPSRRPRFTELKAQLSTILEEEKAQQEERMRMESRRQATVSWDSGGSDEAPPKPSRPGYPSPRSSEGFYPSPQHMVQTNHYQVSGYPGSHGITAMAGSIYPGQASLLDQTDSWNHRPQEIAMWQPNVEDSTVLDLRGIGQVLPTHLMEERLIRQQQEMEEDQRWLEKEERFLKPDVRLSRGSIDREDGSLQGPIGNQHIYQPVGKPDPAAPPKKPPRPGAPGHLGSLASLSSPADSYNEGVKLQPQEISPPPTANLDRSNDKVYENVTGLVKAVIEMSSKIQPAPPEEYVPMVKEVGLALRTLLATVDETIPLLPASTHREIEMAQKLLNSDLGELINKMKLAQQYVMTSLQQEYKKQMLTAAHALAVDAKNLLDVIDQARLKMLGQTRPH

[12] = test system: Fibrinogen (Alexa647-labelled); test: fibrinogen binders on compound microarrays, profiling panel, artefact control for SMM control-protein annotation, biochemical, small-molecule microarray, 635/667 nm fluorescence (AID 1131); details: fibrinogen-A647 binding fluorescence, higher = more signal;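 note: z-score merges 667 nm fluorescence with per-spot signal-to-noise over triplicate slides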
[13] = biological target: Follistatin (Homo sapiens) (UniProt P19883); test: follistatin binders on small-molecule microarrays, primary screen, biochemical, small-molecule microarray, 635/667 nm fluorescence (AID 1132); details: FST binding, 635 nm fluorescence, higher = more signal
Follistatin (Homo sapiens), sequence (P19883 whole entry, looked up): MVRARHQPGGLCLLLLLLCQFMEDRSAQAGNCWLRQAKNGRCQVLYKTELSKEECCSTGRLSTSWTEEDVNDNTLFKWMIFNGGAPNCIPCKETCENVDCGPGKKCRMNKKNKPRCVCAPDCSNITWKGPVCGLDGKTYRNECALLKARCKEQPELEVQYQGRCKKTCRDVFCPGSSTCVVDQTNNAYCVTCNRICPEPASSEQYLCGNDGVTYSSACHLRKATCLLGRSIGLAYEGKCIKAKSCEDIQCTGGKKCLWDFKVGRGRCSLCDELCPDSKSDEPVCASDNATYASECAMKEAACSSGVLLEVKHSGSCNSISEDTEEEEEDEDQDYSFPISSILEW

[14] = biological target: Fibroblast growth factor 2 (Homo sapiens) (UniProt P09038); test: FGF2 binders on small-molecule microarrays, primary screen, biochemical, small-molecule microarray, 635/667 nm fluorescence (AID 1133); details: small-molecule microarray binding, FGF2, fluorescence 635/667; higher = more signal
Fibroblast growth factor 2 (Homo sapiens), sequence (P09038 whole entry, looked up): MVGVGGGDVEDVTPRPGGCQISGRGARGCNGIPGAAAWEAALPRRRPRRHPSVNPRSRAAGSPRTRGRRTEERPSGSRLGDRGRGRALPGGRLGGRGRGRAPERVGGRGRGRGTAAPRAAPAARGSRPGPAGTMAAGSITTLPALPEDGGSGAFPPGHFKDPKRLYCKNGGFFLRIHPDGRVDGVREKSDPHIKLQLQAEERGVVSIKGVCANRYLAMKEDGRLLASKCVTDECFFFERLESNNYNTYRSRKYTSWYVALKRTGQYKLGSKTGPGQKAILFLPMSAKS

[15] = mitochondrial membrane potential change in A549 cells, profiling panel, cell-based, JC-1 fluorescence, basal, 24 h, 100 nL (AID 1138); details: higher = more signal;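 note: A549 lung adenocarcinoma cells under basal conditions with no added stimulus; test concentration not given here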
Lefty1 = Lefty1 binders on small-molecule microarrays, primary screen, biochemical, small-molecule microarray, 635/667 nm fluorescence (AID 1139); details: small-molecule microarray binding, fluorescence 635/667; higher = more signal
[16] = test system: wheat germ agglutinin (Triticum aestivum), Alexa647-labelled; test: wheat germ agglutinin binders on compound microarrays, profiling panel, artefact control for SMM control-protein annotation, biochemical, small-molecule microarray, 635/667 nm fluorescence (AID 1140); details: WGA-A647 binding, 635 nm fluorescence, higher = more signal;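 note: score merges 667 nm feature emission with signal to noise over triplicate slides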
[17] = biological target: Luciferin 4-monooxygenase (Photinus pyralis) (UniProt P08659); test: firefly luciferase enzyme inhibitors, primary screen, biochemical, luminescence, purified enzyme, 2006 set (AID 1141); details: SteadyGlo luminescence, 30 min, higher = more signal, called active from +8 up or from −8 down;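 note: cell-free assay with purified firefly luciferase at 100 ng per well in PBS; test concentration not given here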
Luciferin 4-monooxygenase (Photinus pyralis), sequence (P08659 whole entry, looked up): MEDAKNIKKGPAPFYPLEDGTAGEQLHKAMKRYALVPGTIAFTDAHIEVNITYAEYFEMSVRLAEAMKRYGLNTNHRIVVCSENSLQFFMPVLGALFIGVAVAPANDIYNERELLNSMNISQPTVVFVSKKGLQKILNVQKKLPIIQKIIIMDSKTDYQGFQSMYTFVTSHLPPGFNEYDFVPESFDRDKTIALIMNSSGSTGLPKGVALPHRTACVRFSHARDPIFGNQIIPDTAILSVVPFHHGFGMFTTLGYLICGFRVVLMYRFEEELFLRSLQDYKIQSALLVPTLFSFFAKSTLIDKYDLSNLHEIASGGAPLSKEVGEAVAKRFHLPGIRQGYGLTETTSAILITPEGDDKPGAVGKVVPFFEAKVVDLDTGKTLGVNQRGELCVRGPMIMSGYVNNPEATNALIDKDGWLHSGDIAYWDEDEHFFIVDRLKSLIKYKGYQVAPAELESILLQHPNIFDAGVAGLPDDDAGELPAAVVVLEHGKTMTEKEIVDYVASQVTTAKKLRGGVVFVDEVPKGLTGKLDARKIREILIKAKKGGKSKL

Row | Structure (SMILES) | composite z-score (Albumin (Bos taurus)) | composite Z-score [1] | composite z-score [2] | composite z-score [3] | composite z-score [4] | composite z-score [5] | composite z-score [6] | composite z-score (Sam68 (KHDRBS1)) | composite z-score [7] | composite z-score [8] | composite z-score [9] | composite z-score [10] | composite z-score [11] | composite z-score [12] | composite z-score [13] | composite z-score [14] | z-score [15] | composite z-score (Lefty1) | composite z-score [16] | z-score [17]
1 | COCCOC(=O)N1C(=O)[C@@]2(c3cc(C#CC4(O)CCCCCC4)ccc31)[C@H](C(=O)NC[C@H](O)c1ccccc1)[C@H]1C(=O)O[C@H](c3ccccc3)[C@H](c3ccccc3)N1[C@@H]2c1ccccc1OCCO | -0.383 | 1.51 (inactive) | 0.0596 | -0.0956 | 0.668 | 1.04 | -0.0189 | 1.32 | 0.405 | 1.14 | 0.67 | 1.16 | 0.714 | 0.873 | 1.28 | 1.56 | -0.88 | 1.4 | 0.791 | -1.81 (inactive)
2 | CC(C)[C@@H](C(=O)O)n1cc(-c2ccccn2)nn1 | 0.69 | 0.516 (inactive) | -0.146 | 0.0571 | 0.525 | 0.708 | 0.242 | 0.522 | -0.119 | 0.556 | 2.19 | 1.08 | 0.113 | 0.811 | -0.0164 | 0.712 | 1.88 | 0.0234 | 0.957 | -0.495 (inactive)
3 | CO[C@H]1O[C@H](CO)[C@@H](OC(=O)Nc2ccccc2)[C@H](OC(=O)Nc2ccccc2-c2ccccc2)[C@@H]1OC(=O)Nc1ccccc1-c1ccccc1 | 0.903 | -0.0038 (inactive) | 0.224 | -0.094 | 0.419 | 1.9 | 0.381 | 1.3 | -0.138 | 1.19 | 2.82 | 1.22 | 1.11 | 0.976 | 1.07 | 0.478 | 0.458 | 0.36 | 1.26 | -1.24 (inactive)
4 | COCCOC(=O)N1C(=O)[C@@]2(c3ccccc31)[C@H](C(=O)Nc1nc3ccccc3s1)[C@H]1C(=O)O[C@H](c3ccccc3)[C@H](c3ccccc3)N1[C@@H]2c1ccc(O)cc1 | 0.794 | -0.706 (inactive) | 0.288 | -0.0551 | 0.435 | 0.903 | 0.418 | 1.3 | 0.318 | 1.21 | 1.68 | 1.2 | 0.261 | 0.976 | 1.32 | 1.06 | -2.31 | 0.983 | 1.16 | -2.88 (inactive)
5 | C=CCC(OC(C)=O)[C@@H]1[C@@H](N(Cc2cccc3ccccc23)C(=O)Cc2ccc(OC)cc2)c2cc(OCCCO)ccc2N1C(=O)Cc1ccc(OC)cc1 (stereo not given in full) | 0.73 | -0.199 (inactive) | -0.0373 | -0.104 | 0.207 | 0.624 | 0.163 | 0.0025 | 0.0487 | -0.532 | -0.28 | -0.418 | -0.238 | 0.849 | 0.148 | -0.0722 | 0.537 | -0.392 | 0.349 | -0.369 (inactive)
